Results filed as inconclusive are left out. The source made the active and inactive calls. Rule for the calls, unless noted: active = hit-call score of the fitted dose curve at least 0.9, where 1 is the maximum; inactive = score below 0.9.
What was measured:
[1] = ATG_NFI_CIS: Attagene CIS-FACTORIAL HepG2 Assay for human Nuclear Factor I (NFI) (AID 2282989); details: HepG2 cis-regulatory reporter, NFI response element transcription; actives raise or lower the signal
Procedure, shortened: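 Read-out: reporter mRNA via RT-PCR plus capillary electrophoresis with fluorescence detection. Transiently transfected HepG2 (endogenous TF activity on cis promoters), 24 h compound exposure; gain or loss of signal fitted against DMSO.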

[2] = target: Myc proto-oncogene protein (Homo sapiens) (UniProt P01106); experiment: ATG_Myc_CIS: Attagene CIS-FACTORIAL HepG2 Assay for human Myelocytomatosis (Myc) Proto-Oncogene Transcription Factor (AID 2282990); details: HepG2, Attagene cis-reporter transcription factor activity; actives raise or lower the signal
Sequence of Myc proto-oncogene protein (Homo sapiens) (P01106 whole entry, looked up): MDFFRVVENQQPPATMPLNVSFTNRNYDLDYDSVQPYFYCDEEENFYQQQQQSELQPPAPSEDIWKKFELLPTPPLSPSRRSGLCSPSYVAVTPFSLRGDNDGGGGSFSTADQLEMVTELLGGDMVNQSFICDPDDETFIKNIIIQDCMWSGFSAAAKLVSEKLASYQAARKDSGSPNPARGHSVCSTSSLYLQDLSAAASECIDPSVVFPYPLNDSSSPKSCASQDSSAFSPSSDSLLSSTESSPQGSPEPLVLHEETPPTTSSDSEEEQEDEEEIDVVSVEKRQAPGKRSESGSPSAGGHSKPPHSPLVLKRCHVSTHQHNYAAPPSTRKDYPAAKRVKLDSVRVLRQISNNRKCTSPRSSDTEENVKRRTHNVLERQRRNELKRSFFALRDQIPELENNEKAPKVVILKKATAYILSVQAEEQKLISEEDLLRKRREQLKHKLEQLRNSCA
Procedure, shortened: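 HepG2, transient MRTU transfection (cis promoters, endogenous TFs); 24 h dosing; TriZol RNA → oligo(dT) RT → PCR → 6-FAM primer extension → HpaI cut → CE. Bidirectional fit vs DMSO.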

[3] = ATG_NF_kB_CIS: Attagene CIS-FACTORIAL HepG2 Assay for human Nuclear Factor Kappa B (NF-kB) (AID 2282991); details: HepG2 Attagene cis-factorial NF-kB reporter mRNA; actives raise or lower the signal
Procedure, shortened: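 Fluorescence of labelled RT-PCR products separated by capillary electrophoresis gives reporter mRNA levels from transfected HepG2 cells exposed 24 h; values are fitted in both directions relative to DMSO.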

[4] = ATG_NRF2_ARE_CIS: Attagene CIS-FACTORIAL HepG2 Assay for human Nuclear Factor Erythroid 2 Related Factor 2 (NFR2) response to Antioxidant Response Elements (ARE) (AID 2282992); details: HepG2 Attagene ARE/NRF2 reporter, transcription factor activity; actives raise or lower the signal
Procedure, shortened: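 Cis-factorial assay: transfected HepG2 reporter library, 24 h dosing, mRNA readout via RT-PCR/CE; DMSO-referenced bidirectional analysis.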

[5] = ATG_Oct_MLP_CIS: Attagene CIS-FACTORIAL HepG2 Assay for human Octamer-Binding Transcription Factor (Oct) (AID 2282993); details: HepG2 Attagene cis-factorial Oct reporter, mRNA; actives raise or lower the signal
Procedure, shortened: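 Read-out: reporter mRNA via RT-PCR plus capillary electrophoresis of 6-FAM-labelled fragments. Transiently transfected HepG2, 24 h exposure, endogenous TF activity on cis elements. Gain or loss of signal fitted relative to DMSO.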

[6] = target: Cellular tumor antigen p53 (Homo sapiens) (UniProt P04637); experiment: ATG_p53_CIS: Attagene CIS-FACTORIAL HepG2 Assay for human p53 Transcription Factor (AID 2282994); details: HepG2 p53 cis-element reporter, Attagene mRNA; actives raise or lower the signal
Sequence of Cellular tumor antigen p53 (Homo sapiens) (P04637 whole entry, looked up): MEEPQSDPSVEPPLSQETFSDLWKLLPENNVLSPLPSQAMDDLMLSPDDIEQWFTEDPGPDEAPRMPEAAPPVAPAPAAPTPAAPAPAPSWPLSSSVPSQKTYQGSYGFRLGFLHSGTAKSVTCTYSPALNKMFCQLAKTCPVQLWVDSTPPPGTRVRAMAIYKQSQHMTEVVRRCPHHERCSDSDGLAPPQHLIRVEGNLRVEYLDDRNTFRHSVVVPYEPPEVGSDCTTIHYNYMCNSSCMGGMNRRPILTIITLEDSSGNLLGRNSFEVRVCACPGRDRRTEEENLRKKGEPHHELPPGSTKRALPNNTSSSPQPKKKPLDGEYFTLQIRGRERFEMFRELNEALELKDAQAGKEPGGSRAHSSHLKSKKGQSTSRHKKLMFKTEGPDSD
Procedure, shortened: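 Using HepG2 hepatoma cells carrying cis-acting multiplexed reporters, mRNA induction is detected after a 24 h exposure. Gain- and loss-of-signal responses are fitted relative to DMSO-treated cells.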

[7] = BSK_3C_TissueFactor: BioMAP Diversity Plus: 3C Assay for Tissue Factor Biomarker Activity (AID 2282997); details: BioMAP 3C HUVEC, tissue factor biomarker readout; actives raise or lower the signal
Procedure, shortened: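 Human vascular primary cells (umbilical vein endothelium) received test chemical; Tissue Factor was determined by ELISA at 24 h, and both gain and loss of signal versus DMSO were fitted.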

[8] = BSK_3C_uPAR: BioMAP Diversity Plus: 3C Assay for Urokinase-type plasminogen activator receptor (uPAR) Biomarker Activity (AID 2282998); details: BioMAP 3C HUVEC, uPAR biomarker ELISA; actives raise or lower the signal
Procedure, shortened: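 HUVEC primary cells; 24 h post-dose; uPAR by ELISA; gain or loss of signal fitted bidirectionally vs DMSO baseline.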

[9] = BSK_3C_VCAM1: BioMAP Diversity Plus: 3C Assay for Vascular cell adhesion molecule 1 (VCAM1) Biomarker Activity (AID 2282999); details: BioMAP 3C HUVEC, VCAM1 ELISA, cytokine-stimulated; actives raise or lower the signal
Procedure, shortened: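 Endothelial cells from human umbilical vein are treated with test chemical. At 24 h, VCAM-1 is measured by ELISA, and responses in either direction are fitted relative to DMSO.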

[10] = target: human Peroxisome Proliferator-activated Receptor alpha (PPARa), PPARA (gene 5465) (UniProt Q07869); experiment: ATG_PPARa_TRANS: Attagene TRANS-FACTORIAL HepG2 Assay for human Peroxisome Proliferator-activated Receptor alpha (PPARa) (AID 2283001; active = hit-call score of the fitted dose curve at least 0.9, where 1 is the maximum)
Sequence of human Peroxisome Proliferator-activated Receptor alpha (PPARa), PPARA (gene 5465) (Q07869 whole entry, looked up, the tested form may be a part): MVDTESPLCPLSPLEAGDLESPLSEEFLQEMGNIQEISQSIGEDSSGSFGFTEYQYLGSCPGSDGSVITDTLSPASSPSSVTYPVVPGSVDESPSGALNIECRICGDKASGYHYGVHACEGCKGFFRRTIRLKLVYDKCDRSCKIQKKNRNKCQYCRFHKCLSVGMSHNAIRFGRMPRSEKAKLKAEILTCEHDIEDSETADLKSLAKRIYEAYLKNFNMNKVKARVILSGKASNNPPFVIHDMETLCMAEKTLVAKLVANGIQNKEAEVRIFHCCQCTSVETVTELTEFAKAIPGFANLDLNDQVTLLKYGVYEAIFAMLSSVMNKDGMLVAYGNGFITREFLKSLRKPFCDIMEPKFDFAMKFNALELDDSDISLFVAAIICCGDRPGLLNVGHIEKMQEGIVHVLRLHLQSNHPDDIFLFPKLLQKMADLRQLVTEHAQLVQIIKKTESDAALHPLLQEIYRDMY
Procedure, shortened: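 Read-out is fluorescence of reporter cDNA fragments resolved by capillary electrophoresis after RT-PCR. Human HepG2 liver cells carried transfected PPARa-Gal4 chimera and GAL4-UAS reporter units, treated 24 h; activity scored as increase over DMSO.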

[11] = target: human Peroxisome Proliferator-activated Receptor delta (PPARd), PPARD (gene 5467) (UniProt Q03181); experiment: ATG_PPARd_TRANS: Attagene TRANS-FACTORIAL HepG2 Assay for human Peroxisome Proliferator-activated Receptor delta (PPARd) (AID 2283002; active = hit-call score of the fitted dose curve at least 0.9, where 1 is the maximum)
Sequence of human Peroxisome Proliferator-activated Receptor delta (PPARd), PPARD (gene 5467) (Q03181 whole entry, looked up, the tested form may be a part): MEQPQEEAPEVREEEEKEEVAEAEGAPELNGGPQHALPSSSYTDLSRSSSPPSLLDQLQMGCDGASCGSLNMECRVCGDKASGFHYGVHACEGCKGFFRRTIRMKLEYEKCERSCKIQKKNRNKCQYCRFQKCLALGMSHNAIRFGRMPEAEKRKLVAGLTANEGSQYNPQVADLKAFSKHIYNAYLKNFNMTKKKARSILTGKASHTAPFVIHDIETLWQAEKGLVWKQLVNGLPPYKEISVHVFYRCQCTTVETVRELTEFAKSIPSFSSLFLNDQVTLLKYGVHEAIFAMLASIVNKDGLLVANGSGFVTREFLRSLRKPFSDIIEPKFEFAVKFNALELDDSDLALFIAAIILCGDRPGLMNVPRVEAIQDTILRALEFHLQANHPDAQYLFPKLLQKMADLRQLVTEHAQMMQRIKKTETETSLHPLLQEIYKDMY
Procedure, shortened: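 Transient HepG2 transfection (multiple GAL4-UAS RTUs, chimeric receptor-Gal4); 24 h dosing; total RNA → oligo(dT) RT → PCR → 6-FAM primer extension → HpaI cut → CE. Positive direction vs DMSO.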

[12] = read-out: Intercellular Adhesion Molecule 1 (ICAM1), ICAM1 (gene 3383); experiment: BSK_3C_ICAM1: BioMAP Diversity Plus: 3C Assay for Intercellular Adhesion Molecule 1 (ICAM1) Biomarker Activity (AID 2283003); details: primary human endothelial cells (HUVEC); actives raise or lower the signal
Procedure, shortened: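 ICAM-1 levels measured by ELISA after HUVEC cultures in the 3C system had been dosed for 24 h. Gain or loss of signal relative to DMSO was fitted in both directions.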

[13] = BSK_3C_Proliferation: Cell Proliferation Assessment in the BioMAP Diversity Plus: 3C Assay (AID 2283006); details: primary human endothelial cells (HUVEC);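 for AC50: potency may reflect either rise or fall in cell number versus DMSO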
Procedure, shortened: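 Read-out is total protein by SRB absorbance at 560 nm, taken as a proxy for relative cell number. Primary human umbilical vein endothelium cultured below confluence was dosed for 48 h, TCA-fixed and SRB-stained; curves were fitted bidirectionally versus DMSO.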

[14] = target: Nuclear receptor subfamily 1 group I member 2 (Homo sapiens) (UniProt O75469); experiment: ATG_PXR_TRANS: Attagene TRANS-FACTORIAL HepG2 Assay for human Pregnane X Receptor (PXR) (AID 2283008; active = hit-call score of the fitted dose curve at least 0.9, where 1 is the maximum)
Sequence of Nuclear receptor subfamily 1 group I member 2 (Homo sapiens) (O75469 whole entry, looked up, the tested form may be a part): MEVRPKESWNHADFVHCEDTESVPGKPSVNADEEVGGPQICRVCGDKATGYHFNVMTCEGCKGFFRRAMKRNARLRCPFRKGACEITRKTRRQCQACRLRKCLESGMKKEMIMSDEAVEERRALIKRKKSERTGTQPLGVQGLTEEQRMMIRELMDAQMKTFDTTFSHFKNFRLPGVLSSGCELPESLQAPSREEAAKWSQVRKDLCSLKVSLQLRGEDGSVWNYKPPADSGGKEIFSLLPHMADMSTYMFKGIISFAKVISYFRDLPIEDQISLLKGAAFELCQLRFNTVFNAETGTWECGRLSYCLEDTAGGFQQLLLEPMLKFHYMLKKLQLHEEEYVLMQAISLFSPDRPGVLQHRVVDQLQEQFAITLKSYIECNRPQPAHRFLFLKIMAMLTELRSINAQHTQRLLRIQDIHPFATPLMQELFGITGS
Procedure, shortened: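 Fluorescence intensity of FAM-labelled, HpaI-digested reporter amplicons, separated by capillary electrophoresis, quantifies induction. HepG2 cells with PXR-Gal4 trans-reporter system were exposed 24 h; DMSO defines baseline.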

[15] = target: human Retinoic Acid Receptor gamma (RARg), RARG (gene 5916) (UniProt P13631); experiment: ATG_RARg_TRANS: Attagene TRANS-FACTORIAL HepG2 Assay for human Retinoic Acid Receptor gamma (RARg) (AID 2283009; active = hit-call score of the fitted dose curve at least 0.9, where 1 is the maximum)
Sequence of human Retinoic Acid Receptor gamma (RARg), RARG (gene 5916) (P13631 whole entry, looked up): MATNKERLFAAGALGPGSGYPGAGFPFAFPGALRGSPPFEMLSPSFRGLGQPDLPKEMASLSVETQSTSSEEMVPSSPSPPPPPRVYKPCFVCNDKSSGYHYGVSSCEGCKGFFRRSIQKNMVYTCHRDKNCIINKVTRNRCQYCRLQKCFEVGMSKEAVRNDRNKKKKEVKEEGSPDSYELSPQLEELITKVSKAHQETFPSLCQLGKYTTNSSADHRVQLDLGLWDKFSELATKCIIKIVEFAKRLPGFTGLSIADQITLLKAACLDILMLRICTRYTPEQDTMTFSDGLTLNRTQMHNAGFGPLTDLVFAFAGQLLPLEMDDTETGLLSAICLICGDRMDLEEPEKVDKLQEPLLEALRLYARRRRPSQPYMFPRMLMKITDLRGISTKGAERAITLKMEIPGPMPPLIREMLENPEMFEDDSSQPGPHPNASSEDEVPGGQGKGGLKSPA
Procedure, shortened: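 Transient transfection of HepG2 with multi-reporter constructs, then 24 h chemical treatment. Total RNA isolated, reverse-transcribed, PCR-amplified, fluorescently labelled and resolved by capillary electrophoresis; activity scored as mRNA induction versus DMSO.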

[16] = target: human RAR-related Orphan Receptor beta (RORb), RORB (gene 6096) (UniProt Q92753); experiment: ATG_RORb_TRANS: Attagene TRANS-FACTORIAL HepG2 Assay for human RAR-related Orphan Receptor beta (RORb) (AID 2283010; active = hit-call score of the fitted dose curve at least 0.9, where 1 is the maximum)
Sequence of human RAR-related Orphan Receptor beta (RORb), RORB (gene 6096) (Q92753 whole entry, looked up, the tested form may be a part): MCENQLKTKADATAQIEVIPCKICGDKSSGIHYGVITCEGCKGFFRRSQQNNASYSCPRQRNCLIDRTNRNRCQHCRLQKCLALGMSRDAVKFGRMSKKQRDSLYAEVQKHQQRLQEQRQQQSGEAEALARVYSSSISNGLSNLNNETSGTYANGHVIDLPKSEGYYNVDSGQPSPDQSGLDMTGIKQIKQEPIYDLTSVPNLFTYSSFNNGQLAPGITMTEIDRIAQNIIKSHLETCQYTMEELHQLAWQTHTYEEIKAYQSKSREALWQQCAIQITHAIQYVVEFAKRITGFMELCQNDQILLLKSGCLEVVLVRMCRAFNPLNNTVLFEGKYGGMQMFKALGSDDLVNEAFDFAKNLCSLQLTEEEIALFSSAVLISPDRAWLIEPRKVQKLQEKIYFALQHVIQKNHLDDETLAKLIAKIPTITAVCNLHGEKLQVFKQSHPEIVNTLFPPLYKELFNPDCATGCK
Procedure, shortened: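 Readout is reporter-gene mRNA induction, detected as fluorescence after RT-PCR and capillary electrophoresis, fitted for gain of signal against DMSO controls. Transiently transfected HepG2 liver cells carrying GAL4-UAS reporter constructs were treated for 24 hours.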

[17] = target: Peroxisome proliferator-activated receptor gamma (Homo sapiens) (UniProt P37231); experiment: ATG_PPARg_TRANS: Attagene TRANS-FACTORIAL HepG2 Assay for human Peroxisome Proliferator-activated Receptor-gamma (PPARg) (AID 2283007; active = hit-call score of the fitted dose curve at least 0.9, where 1 is the maximum)
Sequence of Peroxisome proliferator-activated receptor gamma (Homo sapiens) (P37231 whole entry, looked up): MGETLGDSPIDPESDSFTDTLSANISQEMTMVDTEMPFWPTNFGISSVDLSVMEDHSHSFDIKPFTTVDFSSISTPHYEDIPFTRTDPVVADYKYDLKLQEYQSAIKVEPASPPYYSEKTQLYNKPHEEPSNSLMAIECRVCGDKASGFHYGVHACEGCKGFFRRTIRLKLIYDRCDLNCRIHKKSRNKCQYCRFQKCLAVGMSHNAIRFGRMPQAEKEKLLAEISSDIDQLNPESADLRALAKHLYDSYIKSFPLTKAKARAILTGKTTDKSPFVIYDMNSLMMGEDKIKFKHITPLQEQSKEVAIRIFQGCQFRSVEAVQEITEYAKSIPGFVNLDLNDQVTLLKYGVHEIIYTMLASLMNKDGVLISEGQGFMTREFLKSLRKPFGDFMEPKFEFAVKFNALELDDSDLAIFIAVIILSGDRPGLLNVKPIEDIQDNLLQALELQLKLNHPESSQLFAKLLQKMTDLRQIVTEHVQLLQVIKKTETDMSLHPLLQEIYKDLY
Procedure, shortened: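 Twenty-four hours after chemical dosing of transiently transfected HepG2 cells, isolated RNA was converted to cDNA, reporter sequences amplified and 6-FAM-labelled, then HpaI-digested and analysed by capillary electrophoresis. Signal increase against DMSO was fitted.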

[18] = target: Retinoic acid receptor alpha (Homo sapiens) (UniProt P10276); experiment: ATG_RARa_TRANS: Attagene TRANS-FACTORIAL HepG2 Assay for human Retinoic Acid Receptor alpha (RARa) (AID 2283005; active = hit-call score of the fitted dose curve at least 0.9, where 1 is the maximum)
Sequence of Retinoic acid receptor alpha (Homo sapiens) (P10276 whole entry, looked up, the tested form may be a part): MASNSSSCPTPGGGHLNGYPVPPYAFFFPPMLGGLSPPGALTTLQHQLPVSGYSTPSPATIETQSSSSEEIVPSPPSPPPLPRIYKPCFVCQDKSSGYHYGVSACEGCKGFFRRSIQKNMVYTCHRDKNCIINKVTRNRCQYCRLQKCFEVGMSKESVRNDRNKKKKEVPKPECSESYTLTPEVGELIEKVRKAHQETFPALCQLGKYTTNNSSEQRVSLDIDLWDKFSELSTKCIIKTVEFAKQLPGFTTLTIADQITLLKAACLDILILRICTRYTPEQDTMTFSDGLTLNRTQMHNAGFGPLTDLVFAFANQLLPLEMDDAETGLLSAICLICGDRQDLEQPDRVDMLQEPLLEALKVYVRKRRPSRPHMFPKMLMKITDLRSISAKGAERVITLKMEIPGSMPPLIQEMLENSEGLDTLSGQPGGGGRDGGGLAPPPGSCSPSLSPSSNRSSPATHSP
Procedure, shortened: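 Reporter transcripts, measured by RT-PCR with fluorescent labeling and capillary electrophoresis after 24 h dosing, reflect activity of an exogenous human RARa–GAL4 fusion in transiently transfected HepG2. Fitted for increase relative to DMSO.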

[19] = BSK_4H_Eotaxin3: BioMAP Diversity Plus: 4H Assay for Eotaxin 3 Biomarker Activity (AID 2283000); details: primary human endothelial cells (HUVEC); actives raise or lower the signal;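 note: CCL26 protein level quantified by ELISA in parallel with SRB cytotoxicity check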
Procedure, shortened: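 Readout is Eotaxin-3 (CCL26) level by ELISA in primary human umbilical vein endothelial cells harvested 24 h after chemical exposure; activity fitted in both directions against DMSO control.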

Measured: AC50

CCCN(CC)CC1COC2(CCC(C(C)(C)C)CC2)O1 (configuration not stated)
inactive: [1] | [2] | [3] | [6] | [7] | [8] | [9] | [10] | [11] | [12] | [13] | [14] | [15] | [16]
active: [4] 5.91 µM | [5] 14.5 µM

CSC(=O)c1c(C(F)F)nc(C(F)(F)F)c(C(=O)SC)c1CC(C)C
active: [8] 32.6 µM | [13] 15.7 µM | [17] 10.9 µM | [14] 1.66 µM
inactive: [1] | [2] | [4] | [5] | [6] | [7] | [9] | [11] | [12] | [15] | [16]

C=CCOC(=O)C(C)(C)OC(=O)c1cc(-n2c(=O)cc(C(F)(F)F)n(C)c2=O)ccc1Cl
active: [4] 21.9 µM | [8] 2.18 µM
inactive: [1] | [2] | [5] | [6] | [7] | [9] | [12] | [13] | [17] | [14]

Nc1c(Cl)c(F)nc(OCC(=O)O)c1Cl
inactive: [1] | [2] | [3] | [4] | [5] | [6] | [7] | [8] | [9] | [12] | [18] | [13] | [17] | [14] | [15] | [16]

COC(=O)N(C(=O)N1CO[C@@]2(C(=O)OC)Cc3cc(Cl)ccc3C2=N1)c1ccc(OC(F)(F)F)cc1
inactive: [1] | [2] | [6] | [7] | [8] | [9] | [11] | [12] | [17] | [15] | [16]
active: [4] 4.35 µM | [5] 1.71 µM | [13] 5.55 µM | [14] 5.9 µM

COc1ccc(-c2ccccc2)cc1NNC(=O)OC(C)C
active: [4] 6.71 µM | [5] 0.882 µM | [17] 50 µM
inactive: [1] | [2] | [3] | [6] | [7] | [8] | [9] | [19] | [12] | [13] | [14] | [16]

CCSC(=O)N1CCCCCC1
inactive: [1] | [2] | [3] | [4] | [5] | [6] | [7] | [8] | [9] | [11] | [12] | [18] | [13] | [17] | [15] | [16]
active: [14] 84.4 µM

CNC(=O)Oc1cccc2ccccc12
inactive: [2] | [3] | [6] | [7] | [8] | [9] | [12] | [18] | [14] | [15] | [16]
active: [1] 74.5 µM | [4] 15.6 µM | [5] 50 µM | [13] 22.9 µM

COP(=O)(OC)O/C(C)=C/C(=O)N(C)C
inactive: [1] | [2] | [3] | [4] | [5] | [6] | [7] | [8] | [9] | [10] | [11] | [12] | [13] | [17] | [14] | [15] | [16]

CCCCC(O)(Cn1cncn1)c1ccc(Cl)cc1Cl (configuration not stated)
active: [4] 20.8 µM | [5] 62.5 µM | [8] 36.5 µM | [13] 26.2 µM
inactive: [1] | [2] | [3] | [6] | [7] | [9] | [11] | [12] | [17] | [14]

Source: PubChem BioAssay (EPA / NIEHS)
